{"source": "PubChem BioAssay (Tox21)", "note": "Results filed as inconclusive are left out. Activity calls are given as the source filed them. Unless noted, calls come from the whole dose curve; as a rule, active = well fitted cell-killing curve with a large enough effect in the repeat runs; inconclusive = weak or mixed curves, or effect the other way; inactive = no such curve, though single readings can be large or run the other way. % is set by controls: 0 for no effect and ±100 for the full control effect; potency is the fitted concentration of half-maximal effect."}
{"biological_target": "Progesterone receptor (Homo sapiens) (UniProt P06401)", "sequence (P06401 whole entry, looked up)": "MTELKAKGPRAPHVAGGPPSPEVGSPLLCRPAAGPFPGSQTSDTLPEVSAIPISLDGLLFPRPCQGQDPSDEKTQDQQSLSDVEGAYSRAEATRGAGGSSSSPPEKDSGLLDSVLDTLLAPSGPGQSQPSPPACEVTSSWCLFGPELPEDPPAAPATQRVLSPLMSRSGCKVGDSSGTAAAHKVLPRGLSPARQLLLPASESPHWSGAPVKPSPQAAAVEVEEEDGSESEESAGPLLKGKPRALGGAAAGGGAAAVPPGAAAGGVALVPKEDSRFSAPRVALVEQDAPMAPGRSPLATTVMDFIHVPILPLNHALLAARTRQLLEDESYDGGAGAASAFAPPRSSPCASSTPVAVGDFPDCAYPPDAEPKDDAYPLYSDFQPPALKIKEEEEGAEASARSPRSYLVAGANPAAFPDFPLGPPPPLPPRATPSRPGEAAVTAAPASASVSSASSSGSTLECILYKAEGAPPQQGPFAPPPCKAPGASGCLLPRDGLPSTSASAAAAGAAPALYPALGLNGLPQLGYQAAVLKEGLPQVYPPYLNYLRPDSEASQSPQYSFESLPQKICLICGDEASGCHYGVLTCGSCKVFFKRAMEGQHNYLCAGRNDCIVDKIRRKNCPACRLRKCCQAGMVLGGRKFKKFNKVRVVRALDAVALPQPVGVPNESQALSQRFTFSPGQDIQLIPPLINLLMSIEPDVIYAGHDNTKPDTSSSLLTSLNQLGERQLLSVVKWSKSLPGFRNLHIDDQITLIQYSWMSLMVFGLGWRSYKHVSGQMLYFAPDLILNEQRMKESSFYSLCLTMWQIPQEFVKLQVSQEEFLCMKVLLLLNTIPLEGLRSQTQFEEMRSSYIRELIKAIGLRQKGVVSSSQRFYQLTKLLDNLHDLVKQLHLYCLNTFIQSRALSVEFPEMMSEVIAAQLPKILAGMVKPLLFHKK", "assay": "qHTS assay to identify small molecule antagonists of the progesterone receptor (PR) signaling pathway (AID 1346795; active = well fitted inhibition curve with a large enough effect in the signal ratio in the repeat runs, not every such curve was filed as active; the % refers to the signal ratio)", "settings": "PR-UAS-bla HEK293T, beta-lactamase FRET ratio, 16 h; series mostly up to 92.4 µM; activity change, negative = inhibition: at the top concentration", "how_it_was_run": "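Fluorescence intensity measured 2 hr after adding beta-lactamase FRET substrate to PR-UAS-bla HEK293T cells that had been co-treated 16 hr with compound and 1 nM R5020 (final concentration) in 2% charcoal-stripped FBS.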"}
{"smiles": "COc1cc(CNC(=O)CCCC/C=C/C(C)C)ccc1O", "Potency": "53 µM (active)"}
{"smiles": "O=C(O)c1ccccc1-n1cc(C(=O)O)c(=O)c2cc(Nc3c(F)cc(F)cc3Cl)c(Cl)cc21", "activity change, negative = inhibition": "1.66% (inactive)"}
{"smiles": "C=C(C)C(=O)OCCCCCCCCCCOC(=O)C(=C)C", "activity change, negative = inhibition": "-0.935% (inactive)"}
{"smiles": "Cc1ccc(S(=O)(=O)NC(=O)NC2CCCC2)cc1", "activity change, negative = inhibition": "5.73% [at 42.5 µM] (inactive)"}
{"smiles": "CCCCCCCCOCCCN", "activity change, negative = inhibition": "-8.32% (inactive)"}
{"smiles": "O=Cc1ccc([N+](=O)[O-])cc1", "activity change, negative = inhibition": "-0.466% (inactive)"}
{"smiles": "CC(C)Oc1ccccc1O", "activity change, negative = inhibition": "0.723% (inactive)"}
{"smiles": "CCCN(C1CCN(C(=O)C2CCNCC2)CC1)[C@@H]1CCc2ccc(OC)cc2C1", "activity change, negative = inhibition": "-6.18% (inactive)"}
{"smiles": "O=C(O)c1cc(C(=O)O)c(C(=O)O)cc1C(=O)O", "activity change, negative = inhibition": "11% (inactive)"}
{"smiles": "C=CCCC", "activity change, negative = inhibition": "9.21% (inactive)"}
{"smiles": "CCCCCCC/C=C/C=O", "activity change, negative = inhibition": "5.1% (inactive)"}
{"smiles": "Clc1ccccc1-c1nc(-c2ccncc2)no1", "Potency": "26.6 µM (active)"}
{"smiles": "C=CC(=O)NC(C)(C)C", "activity change, negative = inhibition": "13.8% (inactive)"}
{"smiles": "COc1ccc(/C=C/c2cc(OC)cc(=O)o2)cc1", "activity change, negative = inhibition": "-26.2% [at 42.5 µM] (inactive)"}
{"smiles": "C(/C=C/C=C/Nc1ccccc1)=Nc1ccccc1", "activity change, negative = inhibition": "-2.56% (inactive)"}
{"smiles": "O=C(Nc1ccc2c(c1)Cc1ccccc1-2)C(F)(F)F", "Potency": "4.33 µM (active)"}
{"smiles": "CC[C@H](NC(C)C)[C@H](O)c1ccc(O)c2[nH]c(=O)ccc12", "activity change, negative = inhibition": "4.42% [at 42.5 µM] (inactive)"}
{"smiles": "C1=COCCC1", "activity change, negative = inhibition": "1.09% (inactive)"}
{"smiles": "COc1ccc(C(=O)c2ccc(C)cc2)c(O)c1", "Potency": "19.5 µM (active)"}
{"smiles": "O=C1c2ccccc2C(=O)c2c1ccc(O)c2O", "activity change, negative = inhibition": "-11.9% [at 42.5 µM] (inactive)"}
{"system": "not listed separately", "assay": "qHTS assay to identify small molecule antagonists of the progesterone receptor (PR) signaling pathway - cell viability counter screen (AID 1346798); note: nearly all actives have a fitted effect of over 50% in size", "settings": "PR-UAS-bla HEK293T viability, CellTiter-Glo luminescence, 16 h; series mostly up to 92.4 µM; activity change, negative = cytotoxicity: at the top concentration", "how_it_was_run": "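CellTiter-Glo luminescence; PR-UAS-bla HEK293T, 3,000 cells/well; compound + R5020, 16 hr, 37C/5% CO2; 30 min RT before read.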"}
{"smiles": "O=C(O)c1ccccc1-n1cc(C(=O)O)c(=O)c2cc(Nc3c(F)cc(F)cc3Cl)c(Cl)cc21", "activity change, negative = cytotoxicity": "20.4% (inactive)"}
{"smiles": "O=C(Nc1ccccc1)c1cc([N+](=O)[O-])ccc1Cl", "activity change, negative = cytotoxicity": "5.76% (inactive)"}
{"smiles": "C[C@H]1C[C@H]2[C@@H]3CCC4=CC(=O)C=C[C@]4(C)[C@@]3(F)[C@@H](O)C[C@]2(C)[C@@]1(O)C(=O)COP(=O)(O)O", "activity change, negative = cytotoxicity": "-3.69% (inactive)"}
{"smiles": "CC(C)CCCCCOC(=O)CS", "activity change, negative = cytotoxicity": "-12.5% (inactive)"}
{"smiles": "O=c1[nH][nH]c2ccccc12", "activity change, negative = cytotoxicity": "18.5% (inactive)"}
{"smiles": "Cc1ccc(S(=O)(=O)NC(=O)NC2CCCC2)cc1", "activity change, negative = cytotoxicity": "3.95% [at 42.5 µM] (inactive)"}
{"smiles": "O=C(N[C@@H](Cc1ccccc1)[C@@H](O)C(=O)N1C[C@@H](O)[C@@H](O)C1)c1cc2cc(Cl)ccc2[nH]1", "activity change, negative = cytotoxicity": "28.3% (inactive)"}
{"smiles": "CCCCCCCCOCCCN", "activity change, negative = cytotoxicity": "-26.3% (inactive)"}
{"smiles": "O=Cc1ccc([N+](=O)[O-])cc1", "activity change, negative = cytotoxicity": "29.5% (inactive)"}
{"smiles": "CC(C)Oc1ccccc1O", "activity change, negative = cytotoxicity": "-2.68% (inactive)"}
{"smiles": "CCCN(C1CCN(C(=O)C2CCNCC2)CC1)[C@@H]1CCc2ccc(OC)cc2C1", "activity change, negative = cytotoxicity": "-21.4% (inactive)"}
{"smiles": "CCCc1ccc(OC)cc1", "activity change, negative = cytotoxicity": "4.03% (inactive)"}
{"smiles": "CCOc1cc(OCC)c(C(C)=O)cc1OCC", "activity change, negative = cytotoxicity": "-16.6% (inactive)"}
{"smiles": "O=C(O)c1cc(C(=O)O)c(C(=O)O)cc1C(=O)O", "activity change, negative = cytotoxicity": "6% (inactive)"}
{"smiles": "Cc1cc(C)c(C)c(O)c1", "activity change, negative = cytotoxicity": "-0.606% (inactive)"}
{"smiles": "FC(F)(Cl)C(F)(Cl)Cl", "activity change, negative = cytotoxicity": "8.28% (inactive)"}
{"smiles": "CCc1ccc2c(c1)C(=O)c1ccccc1C2=O", "activity change, negative = cytotoxicity": "22.2% (inactive)"}
{"smiles": "Cc1c(-c2cccnc2)c2ccccc2n1CCCCC(=O)O", "activity change, negative = cytotoxicity": "8.88% (inactive)"}
{"smiles": "CCC(C)C1N=C(C)C(C)S1", "note": "(centres undefined)", "activity change, negative = cytotoxicity": "18.8% (inactive)"}
{"smiles": "CCCCCCC/C=C/C=O", "activity change, negative = cytotoxicity": "-14.9% (inactive)"}
{"smiles": "C=CC(=O)NC(C)(C)C", "activity change, negative = cytotoxicity": "-7.51% (inactive)"}
{"smiles": "CC(C)CC(C)(C)C", "activity change, negative = cytotoxicity": "-27.9% (inactive)"}
{"smiles": "C=Cc1ccc(C=C)cc1", "activity change, negative = cytotoxicity": "-3.6% (inactive)"}
{"smiles": "C(/C=C/C=C/Nc1ccccc1)=Nc1ccccc1", "activity change, negative = cytotoxicity": "-1.7% (inactive)"}
{"smiles": "O=C(OCCN1CCOCC1)c1cccnc1Nc1cccc(C(F)(F)F)c1", "activity change, negative = cytotoxicity": "-0.796% [at 42.5 µM] (inactive)"}
{"smiles": "CC[C@H](NC(C)C)[C@H](O)c1ccc(O)c2[nH]c(=O)ccc12", "activity change, negative = cytotoxicity": "-2.19% [at 42.5 µM] (inactive)"}
{"smiles": "C1=COCCC1", "activity change, negative = cytotoxicity": "0.295% (inactive)"}
{"smiles": "Clc1cc(Cl)c2c(c1)N=C1CCCCCN1C2", "activity change, negative = cytotoxicity": "-25.6% [at 42.5 µM] (inactive)"}
{"smiles": "COc1ccc(C(=O)c2ccc(C)cc2)c(O)c1", "activity change, negative = cytotoxicity": "21% (inactive)"}
{"smiles": "CC(=O)S[C@H](C(=O)N[C@H]1Cc2ccccc2[C@H]2CCC[C@@H](C(=O)O)N2C1=O)C(C)C", "activity change, negative = cytotoxicity": "8.36% (inactive)"}
{"smiles": "CCCCCCOC(=O)c1ccccc1", "Potency": "15.4 µM (active)"}
{"smiles": "O=S(=O)(O)c1cc(Cl)c(Cl)cc1Cl", "Potency": "30.6 µM (active)"}
{"smiles": "O=C1c2ccccc2C(=O)c2c1ccc(O)c2O", "activity change, negative = cytotoxicity": "14.9% [at 42.5 µM] (inactive)"}
{"system": "not listed separately", "assay": "qHTS assay to identify small molecule agonists of the progesterone receptor (PR) signaling pathway - cell viability counter screen (AID 1346799; calls by dose curve; note: nearly all actives have a fitted effect of over 45% in size)", "settings": "PR-UAS-bla HEK293T viability, CellTiter-Glo luminescence, 16 h; series mostly up to 92.4 µM; activity change, negative = cytotoxicity: at the top concentration", "how_it_was_run": "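In parallel with the beta-lactamase readout, cytotoxicity toward PR-UAS-bla HEK293T cells was measured by CellTiter-Glo luminescence following 16 hr compound incubation in 2% charcoal-stripped FBS medium.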"}
{"smiles": "O=C(Nc1ccccc1)c1cc([N+](=O)[O-])ccc1Cl", "activity change, negative = cytotoxicity": "18.8% (inactive)"}
{"smiles": "C[C@H]1C[C@H]2[C@@H]3CCC4=CC(=O)C=C[C@]4(C)[C@@]3(F)[C@@H](O)C[C@]2(C)[C@@]1(O)C(=O)COP(=O)(O)O", "activity change, negative = cytotoxicity": "7.15% (inactive)"}
{"smiles": "CC(C)CCCCCOC(=O)CS", "activity change, negative = cytotoxicity": "-6.52% (inactive)"}
{"smiles": "O=c1[nH][nH]c2ccccc12", "activity change, negative = cytotoxicity": "-6% (inactive)"}
{"smiles": "C=C(C)C(=O)OCCCCCCCCCCOC(=O)C(=C)C", "activity change, negative = cytotoxicity": "0.195% (inactive)"}
{"smiles": "O=C(N[C@@H](Cc1ccccc1)[C@@H](O)C(=O)N1C[C@@H](O)[C@@H](O)C1)c1cc2cc(Cl)ccc2[nH]1", "activity change, negative = cytotoxicity": "15.9% (inactive)"}
{"smiles": "CCCc1ccc(OC)cc1", "activity change, negative = cytotoxicity": "0.278% (inactive)"}
{"smiles": "CCOc1cc(OCC)c(C(C)=O)cc1OCC", "activity change, negative = cytotoxicity": "3.31% (inactive)"}
{"smiles": "Cc1cc(C)c(C)c(O)c1", "activity change, negative = cytotoxicity": "3.93% (inactive)"}
{"smiles": "FC(F)(Cl)C(F)(Cl)Cl", "activity change, negative = cytotoxicity": "-4.06% (inactive)"}
{"smiles": "CCc1ccc2c(c1)C(=O)c1ccccc1C2=O", "activity change, negative = cytotoxicity": "12% (inactive)"}
{"smiles": "Cc1c(-c2cccnc2)c2ccccc2n1CCCCC(=O)O", "activity change, negative = cytotoxicity": "1.04% (inactive)"}
{"smiles": "C=CCCC", "activity change, negative = cytotoxicity": "-2.1% (inactive)"}
{"smiles": "CCC(C)C1N=C(C)C(C)S1", "note": "(centres undefined)", "activity change, negative = cytotoxicity": "3.87% (inactive)"}
{"smiles": "CC(C)CC(C)(C)C", "Potency": "31.8 µM (active)"}
{"smiles": "C=Cc1ccc(C=C)cc1", "activity change, negative = cytotoxicity": "-21.6% (inactive)"}
{"smiles": "O=C(OCCN1CCOCC1)c1cccnc1Nc1cccc(C(F)(F)F)c1", "activity change, negative = cytotoxicity": "25.4% [at 42.5 µM] (inactive)"}
{"smiles": "Clc1cc(Cl)c2c(c1)N=C1CCCCCN1C2", "activity change, negative = cytotoxicity": "-25.9% [at 42.5 µM] (inactive)"}
{"smiles": "CC(=O)S[C@H](C(=O)N[C@H]1Cc2ccccc2[C@H]2CCC[C@@H](C(=O)O)N2C1=O)C(C)C", "activity change, negative = cytotoxicity": "5.67% (inactive)"}
{"smiles": "CCCCCCOC(=O)c1ccccc1", "Potency": "17.2 µM (active)"}
{"smiles": "O=S(=O)(O)c1cc(Cl)c(Cl)cc1Cl", "Potency": "30.6 µM (active)"}
